Measurements as given in the OligoGym collection.

target: JMJD8; assay: pooled miR-30 sensor sort-seq; sequence = guide strand; settings: shRNA
Further: reference of the scale not given here.

Point of comparison: TACGACCGTAGATCACTTCTGA, sensor-assay potency score (higher = more potent) 0.324. Against it:
- TTGAGCGTAGCATGCCACCAGC — lower, -0.983
- TAGATCACTTCTGAGTACCCGG — lower, -0.223
- TACTGCTGCACGAACTCCGCGT — lower, -0.255
- TAGGAGTAGGTGTTGGCGGTGC — higher, 0.392
- TTTGTGGTAGGAGTAGGTGTTG — lower, -1.04
- TAGCATGCCACCAGCGGTCGGG — lower, -0.51
- TATACATAGTTTATGTTCCTGG — lower, -0.256
- TTATTGACGCATTCATCTCTGA — lower, -0.0992
- TACAGCACCTCACCAGCCCGGA — lower, -0.942
- TATCTGTGTAATAAAATCCGTG — lower, -0.911
- TTGTGGTAGGAGTAGGTGTTGG — lower, -1.22

target: JOSD1; assay: as above; settings: shRNA

Point of comparison: TTTTAGAAACTTCCTGAGCTCG, sensor-assay potency score (higher = more potent) -0.609. Against it:
- TTCCTGAGCTCGCTCTCGCCTC — lower, -1.09
- TACCTCTTCTGGTACCACCAGC — lower, -0.788
- TTGAGTTTGGAGTCGAGGTTGT — higher, 0.206
- TCGAACACAGATCCAGTGCTGC — lower, -0.708
